# Laboratory results published in the supplement of paper PMC4237247.
# Tested on: HeLa
# Experiment: percent cells in G2/M phase; higher = more G2/M arrest
# Settings: 10 µM; 20 h; hit class: G2/M-phase inhibitor
# Description: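 HTS of 79,827 drug-like compounds at 10 uM. HeLa cells in 384-well plates were treated for 20 h, fixed, stained with Vybrant DyeCycle Green and scanned on an Acumen eX3 cytometer to give per-well cell cycle profiles. Only G2/M hits (>=67% G2/M) are listed.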
row,SMILES,percent cells in G2/M phase
1,O=C(O)c1ccccc1SC1CC(=O)N(c2ccc(Br)cc2)C1=O (centres undefined),75.3%
2,COC(=O)Nc1nc2ccc(SC(C)C)cc2[nH]1 [Methiazole],72.9%
3,O=C(CSc1nc2ccc([N+](=O)[O-])cc2s1)c1ccc(Cl)cc1,69.3%
4,CC(=O)Nc1ccc(Nc2nc(-c3c(C)nc4ccccn34)cs2)cc1,78%
5,COc1cc(NS(=O)(=O)c2ccc(NC(C)=O)cc2)c(OC)cc1Cl,71%
6,O=c1[nH]c(/C=C/c2ccccc2F)nc2ccccc12,76.3%
7,CCN(CC)CCN1C(=O)C(=O)C(=C(O)c2ccccc2)C1c1ccccc1F (centres undefined),68.3%
8,COc1cc(-c2onc3ccc(Cl)cc23)cc(OC)c1OC,78.1%
9,COc1ccccc1NC1=CC(=O)CC(c2ccccc2)C1 (centres undefined),70.1%
10,COc1ccc(/C=C/c2ccc3cccc(O)c3n2)cc1C,71.7%
11,CC(=O)O[C@H]1C(=O)[C@@]2(C)[C@H]([C@H](OC(=O)c3ccccc3)[C@]3(O)C[C@H](OC(=O)[C@H](O)[C@@H](NC(=O)c4ccccc4)c4ccccc4)C(C)=C1C3(C)C)[C@]1(OC(C)=O)CO[C@@H]1C[C@@H]2O [Paclitaxel],75.7%
12,O=c1[nH]c(/C=C/c2ccccc2)nc2ccccc12,69.3%
13,COC(=O)Nc1nc2cc(Sc3ccccc3)ccc2[nH]1 [Fenbendazole],66.2%
14,COC(=O)Nc1nc2cc(C(=O)c3ccccc3)ccc2[nH]1 [Mebendazole],76.8%
